This is an account of results in PubChem BioAssay (NCATS).

Structures are written as SMILES. A number with no mark means an inactive call. Calls come from the whole dose curve.

The assay concerns the target Glucocorticoid receptor (Homo sapiens) (UniProt P04150). In words: GR-EFC Redistribution (AID 451). To be noted: CHO-K1 GR-EFC translocation, beta-gal luminescence, 2 h. An outline of the steps:
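CHO-K1 cells stably expressing nuclear-localized β-gal enzyme acceptor and GR fused C-terminally to the enzyme donor fragment; ligand-driven nuclear translocation restores β-gal by complementation. Compounds titrated up to 46 uM final, 2 h at 37 °C; luminescence read.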
Potency is the fitted concentration of half-maximal effect.

Chain of Glucocorticoid receptor (Homo sapiens) (P04150 whole entry, looked up, the tested form may be a part): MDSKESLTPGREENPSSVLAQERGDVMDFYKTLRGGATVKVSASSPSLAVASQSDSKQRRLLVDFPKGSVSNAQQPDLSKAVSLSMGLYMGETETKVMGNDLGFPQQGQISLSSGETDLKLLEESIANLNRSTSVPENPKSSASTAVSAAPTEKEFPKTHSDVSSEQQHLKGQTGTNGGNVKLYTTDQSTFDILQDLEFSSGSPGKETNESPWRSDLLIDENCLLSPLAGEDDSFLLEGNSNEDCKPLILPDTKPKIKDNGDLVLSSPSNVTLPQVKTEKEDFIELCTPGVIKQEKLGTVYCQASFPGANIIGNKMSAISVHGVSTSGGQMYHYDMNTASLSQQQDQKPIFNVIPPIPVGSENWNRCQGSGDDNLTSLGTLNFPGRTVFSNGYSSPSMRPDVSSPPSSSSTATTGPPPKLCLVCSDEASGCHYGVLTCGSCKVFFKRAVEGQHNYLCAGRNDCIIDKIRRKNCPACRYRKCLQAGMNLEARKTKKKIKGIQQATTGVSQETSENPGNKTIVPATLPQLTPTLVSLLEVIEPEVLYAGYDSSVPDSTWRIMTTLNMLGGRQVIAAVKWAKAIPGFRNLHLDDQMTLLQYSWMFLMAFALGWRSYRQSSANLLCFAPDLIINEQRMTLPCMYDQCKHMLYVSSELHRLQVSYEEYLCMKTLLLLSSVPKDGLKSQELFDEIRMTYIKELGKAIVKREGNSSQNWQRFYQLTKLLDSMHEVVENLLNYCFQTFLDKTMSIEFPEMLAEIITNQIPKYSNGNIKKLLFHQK

In the case of `O=C(O)[C@H]1CCN1`, the Potency was over 46 µM.
Turning to `COc1ccc2c3c1O[C@@H]1C(=O)CC[C@@]4(O)[C@@H](C2)N(CC2CC2)CC[C@]314`, the Potency was over 46 µM.
Under `C[C@]12CC[C@H](O)CC1=CC[C@@H]1[C@H]2CC[C@]2(C)C(=O)CC[C@H]12` stands over 46 µM; under `C[N+]1(C)C2CC(OC(=O)C(CO)c3ccccc3)CC1[C@@H]1O[C@H]21` (stereo not given in full), over 46 µM.
Under `N[C@H](Cc1ccc(N(CCCl)CCCl)cc1)C(=O)O` stands over 46 µM; under `NC[C@H](O)c1cc(O)c(O)cc1F`, over 46 µM.
Under `COc1cc(C[C@H](C)N)c(OC)cc1I` stands over 46 µM; under `C[C@@]12CC[C@H]3[C@@H](CC[C@@H]4C[C@H](O)CC[C@]43C)[C@H]1CC[C@H]2O`, over 46 µM; under `CC(C)[C@@]1(NC(=O)[C@@H]2C=C3c4cccc5[nH]cc(c45)C[C@@H]3N(C)C2)O[C@]2(O)[C@H]3CCCN3C(=O)[C@H](Cc3ccccc3)N2C1=O`, over 46 µM.
Regarding `c1ccc2c(c1)Sc1ccccc1N2C[C@H]1CN2CCC1CC2`, the Potency is over 9.22 µM.
Under `O=C(Nc1cc[c]([Sb](=[O])([OH])[OH])cc1)c1ccccc1` stands over 9.22 µM; under `[N-]=[N+]=CC(=O)CC[C@H](N)C(=O)O`, over 9.22 µM.
In the case of `O=[As](O)(O)c1ccc2nc3cc([As](=O)(O)O)ccc3nc2c1` it was over 9.22 µM.
In the case of `NCCc1ccc(S(=O)(=O)O)cc1[N+](=O)[O-]` it was over 9.22 µM; in that of `CC(=O)[C@@H]1CC[C@H]2[C@H]3CC[C@H]4C[C@@H](O)CC[C@]4(C)[C@@H]3CC[C@]12C`, over 46 µM; in that of `CC(C)[C@@]1(NC(=O)[C@H]2C[C@H]3c4cccc5[nH]cc(c45)C[C@@H]3N(C)C2)O[C@]2(O)[C@H]3CCCN3C(=O)[C@H](Cc3ccccc3)N2C1=O`, over 46 µM.
As to `O[C@H](CN1CC1)[C@@H](O)CN1CC1`, the Potency was over 9.22 µM.
Under `c1ccc(CCN2CCCCCC2)nc1` stands over 9.22 µM; under `CCN(CC)c1ncnc2c1ncn2[C@@H]1O[C@@H](COP(=O)(O)OP(=O)(O)C(Br)(Br)P(=O)(O)O)[C@H](O)[C@@H]1O`, over 46 µM.
In the case of `C[N+]1(C)CCc2cc3c(cc2[C@@H]1[C@@H]1OC(=O)c2c1ccc1c2OCO1)OCO3` it was over 46 µM; in that of `C[C@@]12CC[C@H]3[C@@H](CCC4=C(O)C(=O)CC[C@]43C)[C@H]1CCC2=O`, over 46 µM; in that of `C[C@@H]1Cc2cc3c(cc2C(c2ccc(N)cc2)=NN1)OCO3`, over 46 µM.
On to `CCn1cnc2c(Nc3cccc(Cl)c3)nc(N[C@@H]3CCCC[C@H]3N)nc21`, for which the Potency was over 46 µM.
In the case of `C[C@@H](O)CN(CCN(C[C@@H](C)O)C[C@@H](C)O)C[C@@H](C)O.O=[N+]([O-])O.[Cu]` it was over 9.22 µM; in that of `CCCN1CC[C@@H]2c3cc(O)ccc3CC[C@H]21`, over 46 µM.
Under `O=C(O)CSCC(=O)O` stands over 9.22 µM; under `C[C@@H]1O[C@H]1P(=O)(O)O`, over 46 µM; under `CC(=O)OCC1=C(C(=O)[O-])N2C(=O)[C@@H](NC(=O)CCC[C@@H](N)C(=O)[O-])[C@@H]2SC1.[Zn+2]`, over 46 µM.
With `Oc1ccc2c3c1O[C@@H]1c4[nH]c5c(c4C[C@@]4(O)[C@@H](C2)N(CC2CC2)CC[C@]314)C[C@]1(O)[C@@H]2Cc3ccc(O)c4c3[C@@]1(CCN2CC1CC1)[C@H]5O4`, the Potency is over 46 µM.
In the case of `N[C@H](Cn1ccc(=O)[nH]c1=O)C(=O)O` it was over 46 µM; in that of `CN1C[C@@H](CS(=O)(=O)N(C)C)C[C@H]2c3cccc4c3c(cn4C)C[C@@H]21`, over 46 µM; in that of `C#CCN[C@@H](C)Cc1ccccc1`, over 46 µM.
Under `C=CCN1CC[C@]23c4c5ccc(O)c4O[C@@H]2/C(=N/NC(=O)c2ccccc2)CC[C@@]3(O)[C@H]1C5` stands over 46 µM; under `N[C@H](Cn1oc(=O)[nH]c1=O)C(=O)O`, over 46 µM; under `Nc1ncnc2c1ncn2[C@@H]1O[C@@H](COP(=O)(O)CP(=O)(O)OP(=O)(O)O)[C@H](O)[C@@H]1O`, over 46 µM.
